The source of these data is PubChem BioAssay (NCI).

What all share (experiment): NCI-60 one-dose screen, 48 h (100 = growth as untreated, 0 = no growth, -100 = all killed)
What all share (conditions): 10 µM unless noted

Assay [1] has as its system SK-MEL-2 melanoma.
Assay [2] concerns EKVX NSCLC.
In assay [3] the test system is UO-31 renal.
Assay [4] relates to TK-10 renal.
Assay [5] concerns ACHN renal.
Assay [6] concerns A498 renal.
Assay [7] relates to CCRF-CEM leukemia.
Assay [8] deals with MOLT-4 leukemia.
For assay [9], the system named is SR leukemia.
For assay [10], the system named is RPMI-8226 leukemia.
Assay [11] deals with OVCAR-8 ovarian.
The test system of assay [12] is OVCAR-5 ovarian.
Assay [13] deals with IGROV1 ovarian.
The subject of assay [14] is OVCAR-3 ovarian.
Assay [15] relates to HS 578T breast.
The subject of assay [16] is NCI/ADR-RES ovarian.
In assay [17] the test system is CAKI-1 renal.
Assay [18] has as its system OVCAR-4 ovarian.
Assay [19] concerns SK-OV-3 ovarian.

Molecules are shown by their SMILES. About 83,000 compounds went through this panel and 20% of them were active in at least one assay; those are over-represented in the sample as a whole.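 Cells were grown in 96-well plates and exposed to the test compound at a single concentration for 48 hours; results are reported as percent growth, with values below 10 considered active.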 A number with no mark means an inactive call. The source made the active and inactive calls.

As for `COc1ccc(-c2cc(-c3ccc(Nc4ccnc5cc(Cl)ccc45)cc3)nc(N3CCOCC3)n2)cc1`, the growth in assay [1] was 90.3%; in assay [2], 90.4%; in assay [3] it was 87.8%; in [4], 9.38% (active); in assay [5], 80.7%; in assay [6], 86.6%. Further, the growth in assay [7] is 3.53% (active); in assay [8], 23.9%; in assay [9] it was -18% (active); in [10] it was -1.81% (active); in assay [11], 15.3%; in [12], 135%. The growth in assay [13] is 103%; in assay [14] it was 2.68% (active); in [15], -11.4% (active); in [16] it was 20.8%.
Turning to `O=C(N=Nc1c(O)[nH]c2ccc(Br)cc12)c1cc(-c2ccccc2)on1`, the growth was 95.6% in [1]; 91.3% in assay [2]; 90.5% in assay [3]; 108% in assay [4]; 103% in assay [5]; 88.7% in assay [17]. For the same compound, the growth in assay [6] is 77.6%; in assay [7] it was 102%; in [8] it was 100%; in [10], 105%; in assay [11], 104%; in [12], 98.9%. Moreover, the growth in [18] was 94.9%; in assay [19] it was 111%; in [14], 115%; in [16], 103%.
With `COc1cc2nc(N3CCCC3)nc(NCCc3ccccc3)c2cc1OC`, the growth was 103% in [1]; 59.5% in [2]; 69.2% in [3]; 98.3% in [4]; 85.7% in assay [5]; 83.1% in assay [6]. Further, the growth is 0.115% (active) in [7]; -2.23% (active) in assay [8]; -21.8% (active) in assay [10]; 65.6% in assay [11]; 39.5% in assay [12]; 84.7% in assay [19]. Moreover, the growth in assay [13] is 70.3%; in assay [14], 82.5%; in assay [15] it was 98.4%; in assay [16], 61.8%.
As to `CN(C)C(=S)N=Nc1c(O)[nH]c2ccccc12`, the growth in assay [1] is -12.6% (active); in assay [2], 14.8%; in [3], -19.1% (active); in assay [4] it was 28.9%; in [5], 16.9%; in [6], 1.31% (active). Also, the growth in assay [7] was -11.6% (active); in [8] it was -12.4% (active); in assay [9] it was -17.8% (active); in assay [11], -24.1% (active); in assay [12], 35.3%; in assay [18] it was 14.9%. Further, the growth in assay [19] was 18.8%; in [13], -58.9% (active); in assay [14] it was 3.86% (active); in [15] it was 13.4%; in assay [16] it was -11.6% (active).
For the compound `Nc1ccc(S(=O)(=O)O)c2ccc(N=Nc3ccc(N=Nc4ccc(S(=O)(=O)O)cc4)c4ccccc34)c(O)c12`, the growth in assay [1] was 110%; in [2], 124%; in [3] it was 55.8%; in [4] it was 98.7%; in [5], 101%; in assay [6] it was 98.8%. The growth in assay [7] was 106%; in assay [8] it was 80.2%; in assay [9], 99.8%; in [10], 104%; in assay [11], 103%; in assay [12], 108%. In addition, the growth in [18] is 115%; in assay [19] it was 96%; in assay [13], 86.5%; in assay [14], 108%; in assay [15], 100%; in assay [16], 112%.
`C=C1C(=O)O[C@H]2[C@H]1CC/C(COC(=O)NCc1ccc(OC)c(OC)c1)=C\CC[C@@]1(C)O[C@@H]21`: the growth was 85.1% in assay [1]; 65.9% in [2]; 56.7% in [3]; 50.9% in assay [4]; 6.25% (active) in [5]; 86.9% in [6]. In addition, the growth in assay [7] is -7.86% (active); in assay [8], 39.4%; in [9] it was 6.13% (active); in assay [10] it was 25.1%; in [11] it was 47.9%; in [12], 85.1%. The growth is 42.3% in assay [18]; 101% in assay [19]; 61% in assay [13]; 19.9% in assay [14]; 93.9% in assay [16].
Take `CC(C)(CCCN=C(N)Nc1ccc(Cl)cc1)c1ccc(F)cc1`: the growth in [1] is 94.6%; in assay [2] it was 71.7%; in assay [3], 58.5%; in [4] it was 72.4%; in assay [5] it was 67.4%; in assay [6], 77.6%. For the same compound, the growth was 53.7% in assay [7]; -13.6% (active) in assay [9]; 11% in assay [10]; 87.3% in assay [11]; 75.8% in assay [12]; 54.4% in assay [18]. Besides, the growth in [19] is 94.7%; in assay [13], 55.2%; in assay [14], 71.2%; in [15], 83.2%; in assay [16], 73.8%.
`COc1ccc(N=Nc2nccs2)c(O)c1`: the growth is 64.2% in [1]; 30.9% in [2]; 13.1% in assay [3]; 51.3% in [4]; 18.4% in assay [5]; 86.5% in assay [6]. Besides, the growth was 4.6% (active) in [7]; 4.68% (active) in assay [8]; 11.5% in assay [9]; 21.6% in assay [10]; 20.2% in assay [11]; 87.2% in [12]. Besides, the growth in [18] is 22.4%; in assay [19] it was 52.4%; in assay [13] it was 25%; in assay [14] it was 33.1%; in [15], 85.3%; in [16] it was 14.4%.
Regarding `O=C1OC(c2ccccc2)C(O)=C1c1ccccc1` (centres undefined), the growth in assay [1] is 117%; in assay [2] it was 104%; in assay [3], 79.7%; in [4] it was 110%; in assay [5], 103%; in assay [6], 100%. Besides, the growth in [7] is 89.7%; in assay [8] it was 90.1%; in [9] it was 109%; in assay [10], 96.5%; in assay [11], 100%; in [12] it was 99.2%. In addition, the growth in assay [18] is 121%; in assay [19], 115%; in assay [13], 111%; in assay [14], 102%; in [15] it was 110%; in assay [16], 116%.
With `Cc1cc2nc3[nH]c4ccccc4c3nc2cc1C`, the growth in [1] was 104%; in assay [2], 79.3%; in assay [3], 68.4%; in assay [4], 107%; in assay [5] it was 91.9%; in [6] it was 121%. The growth in assay [7] was 76.2%; in [9], 14.2%; in [11], 62.3%; in [12], 102%; in assay [18], 82.8%; in assay [19] it was 86.2%. Also, the growth in assay [13] is -6.27% (active); in assay [14], 92%; in assay [15], 1.63% (active); in assay [16], 78.9%.
